In PubChem BioAssay AID1903 (Southern Research Specialized Biocontainment Screening …, 2009) one finds inhibition data, which are given here for 61 compounds.

Screen size: about 310,000 compounds; about 1,200 (0.39%) were called active. A selection follows. Entries with a potency or affinity are not part of this list. A number with no mark means an inactive call. How the calls were made is not given here.

The assay deals with Large T antigen (Simian virus 40) (UniProt P03070). Briefly: TAg ATPase/helicase activity blockers – biochemical (AID 1903). Conditions: SV40 large T antigen ATPase/helicase inhibition assay; at 20 µM; active compounds read high.
Large T antigen (Simian virus 40), sequence (P03070 whole entry, looked up): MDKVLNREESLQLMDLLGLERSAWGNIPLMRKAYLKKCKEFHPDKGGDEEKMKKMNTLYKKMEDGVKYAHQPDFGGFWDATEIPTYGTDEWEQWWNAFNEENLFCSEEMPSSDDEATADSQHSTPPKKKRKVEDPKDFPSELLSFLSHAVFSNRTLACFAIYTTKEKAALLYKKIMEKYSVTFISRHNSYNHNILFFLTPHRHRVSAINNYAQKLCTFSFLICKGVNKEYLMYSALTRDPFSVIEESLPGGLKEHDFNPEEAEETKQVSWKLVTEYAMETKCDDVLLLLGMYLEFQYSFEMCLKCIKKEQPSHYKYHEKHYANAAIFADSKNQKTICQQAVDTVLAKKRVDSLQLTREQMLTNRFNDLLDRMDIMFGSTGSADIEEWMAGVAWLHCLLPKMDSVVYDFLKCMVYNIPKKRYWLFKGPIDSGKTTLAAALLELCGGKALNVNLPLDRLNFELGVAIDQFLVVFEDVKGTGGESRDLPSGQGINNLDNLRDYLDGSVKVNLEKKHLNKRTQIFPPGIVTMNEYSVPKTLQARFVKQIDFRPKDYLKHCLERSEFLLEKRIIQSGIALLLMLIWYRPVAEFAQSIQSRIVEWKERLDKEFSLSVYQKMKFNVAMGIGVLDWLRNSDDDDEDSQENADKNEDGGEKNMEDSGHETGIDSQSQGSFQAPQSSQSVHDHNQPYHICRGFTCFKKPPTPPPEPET
For `COc1cc(OC)c(C(=O)NC23CC4CC(CC(C4)C2)C3)cc1OC`, the inhibition (commonly the drop in the measured response relative to a control, in per cent) was 3.9%. The figure for `COC(=O)c1ccc(/C=N/OCC(=O)NCCc2ccc(OC)c(OC)c2)cc1` is 2.45%; for `Cn1c(-c2ccccc2)c[n+]2c1-c1ccccc1C2` it is 6.66%; for `Cc1cccc(N2CCN(C3=NC(=O)C(=C4CCCCC4)S3)CC2)c1` it is 7.31%. To `CCOc1ccc(NS(=O)(=O)c2ccc(N)cc2)cc1` belongs 2.32%; to `O=C(O)c1cccc2c1C(=O)c1ccccc1C2=O`, 2.63%. The figure for `Nc1c(C(=O)O)ccc2c1C(=O)c1ccccc1C2=O` is 6.68%; for `CC(C)Oc1ccc(S(=O)(=O)N2CCOCC2)cc1NC(=O)C1CCC1` it is 4.96%. With `Cc1nn(-c2ccccc2)c(N)c1Sc1ccc([N+](=O)[O-])cc1`, the inhibition is -2.9%.

`COc1c(/C=N/Nc2ccc([N+](=O)[O-])cc2[N+](=O)[O-])c(C)nn1-c1ccccc1`: the inhibition is -4.36%. To `C=CCn1cc(CN2CCC(C(=O)Nc3cccc(-c4cccc(F)c4)c3)CC2)c(C)n1` belongs 9.97%; to `CCN1C(=O)CC(N2CCN(c3ccc(OC)cc3)CC2)C1=O` (stereo unspecified), 27.7%. With `CCN1C(=O)CC(N2CCC(Nc3ccc(F)cc3)CC2)C1=O` (stereo unspecified), the inhibition was 0.22%. With `O=C(OCc1cn(Cc2ccccc2)nn1)c1ccccc1`, the inhibition was 7.89%.

Consider `COc1ccc2nc(NC(=O)/C=C/c3ccc4c(c3)OCO4)sc2c1`, for which the inhibition is 5.17%. To `O=C(Oc1ccc(N(C(=O)c2ccncc2)S(=O)(=O)c2ccc(F)cc2)cc1)c1ccncc1` belongs 32%. To `Cc1ccc(S(=O)(=O)N(C(=O)c2ccncc2)c2ccc(OC(=O)c3ccncc3)cc2)c(C)c1` belongs 23.4%. The figure for `C=CCN(c1ccccc1Cl)S(=O)(=O)c1cccc(C(=O)NCCc2ccc(OC)cc2)c1` is 5.14%. Turning to `COc1ccccc1CNCC(O)Cn1c2ccccc2c2ccccc21` (stereo unspecified), the inhibition is 16%. To `CCN(CC)c1ccc(NC(=O)c2ccco2)c(C)c1` belongs 38%; to `CCN(CC)c1ccc(NC(=O)c2ccc3c(c2)OCO3)c(C)c1`, 22.6%. The figure for `CCc1ccc(NC(=O)c2cccnc2)cc1` is 21.3%; for `O=C(Nc1ccc(NC(=O)c2cccnc2)cc1)c1ccccc1` it is 9.81%; for `CCn1cc(C(=O)Nc2ccc(C)c([N+](=O)[O-])c2)cn1` it is 2.51%. The figure for `CCN(CC)c1ccc(NC(=O)c2c(OC)cccc2OC)c(C)c1` is 24.5%; for `CCn1cc(C(=O)Nc2ccc(F)c(F)c2)cn1` it is 16%; for `CCN(CC)c1ccc(NC(=O)c2cc(OC)cc(OC)c2)c(C)c1` it is 19.6%.

Consider `O=C(CSc1nnc(Cc2ccccc2)n1Cc1ccco1)NC12CC3CC(CC(C3)C1)C2`, for which the inhibition was 3.4%. The figure for `CN(C)C(=O)C1CCC(=O)N1Cc1cccs1` (stereo unspecified) is 3.97%; for `COc1ccc(N=Cc2c(O)n(-c3ccc(OC)cc3)c(=O)c3ccccc23)cc1` it is 17.6%; for `CCOc1ccccc1N1CC(C(=O)NCCOc2ccccc2OC)CC1=O` (stereo unspecified) it is 3.13%.

For `Cc1ccc(-c2nc(CS(=O)(=O)CC(=O)N3CCN(C)CC3)c(C)o2)cc1`, the inhibition is 6.58%. To `Cc1nc2scc(C)n2c(=O)c1S(=O)(=O)N1CCN(c2ccc([N+](=O)[O-])cc2)CC1` belongs 13.7%. The figure for `CCc1ccc(N2CC(C(=O)NC3CC3)CC2=O)cc1` (stereo unspecified) is 12.7%. To `Cc1ccccc1NC(=O)c1cccnc1` belongs -1.13%. Regarding `Cc1cc(F)ccc1NC(=O)c1cccnc1`, the inhibition was 3.85%. `CCCOc1ccc(C(=O)N/N=C/c2ccc(-c3ccc(S(=O)(=O)Nc4ncccn4)cc3)o2)cc1`: the inhibition was 35.9%.

On to `CCOc1ccc(C(=O)N/N=C/c2ccc(-c3ccc(S(=O)(=O)Nc4ncccn4)cc3)o2)cc1`, for which the inhibition is 26.6%. Regarding `c1csc(-c2nc3ccccc3[nH]2)c1`, the inhibition was -3.54%. The figure for `Nc1cccc(CCc2nc3cc4ccccc4cc3[nH]2)c1` is 21.5%; for `c1ccc2[nH]c(CCCCc3nc4ccccc4[nH]3)nc2c1` it is 5.68%. The figure for `OCCCc1nc2ccccc2[nH]1` is 13.1%. To `Nc1ccc2oc(-c3cccs3)nc2c1` belongs 5.03%.

In the case of `c1ccc2[nH]c(CCCc3nc4ccccc4[nH]3)nc2c1`, the inhibition was 12.5%. The figure for `Nc1ccc2nc(CCCCc3nc4ccccc4[nH]3)[nH]c2c1` is 32.7%; for `O=[N+]([O-])c1ccc2nc(CCCO)[nH]c2c1` it is -0.4%; for `CCOC(=O)C1=C(COC(=O)/C=C/c2ccc(OC)cc2OC)NC(=O)NC1C` (stereo unspecified) it is 3.33%.

For the compound `CCc1noc(C)c1C(=O)Oc1ccc(N(C)S(=O)(=O)c2ccccc2)cc1`, the inhibition was 12.4%. To `Cc1nn(-c2ccccc2)c(Cl)c1/C=N/NC(=O)c1ccnn1C` belongs 19.3%; to `O=C(O)c1ccc(/C=N/Nc2ccc(F)cc2F)cc1`, 9.08%. To `COc1cccc(CC(NC(C)=O)C(=O)NC2CCN(S(=O)(=O)c3ccc(NC(C)=O)cc3)CC2)c1` (stereo unspecified) belongs 12.6%; to `COc1ccc(OC)c(N(CC(=O)NCc2ccccn2)S(C)(=O)=O)c1`, 5.82%.

Regarding `COc1ccc(/C=N/NC(=O)c2ccccc2OC)cc1COc1ccc(C)cc1`, the inhibition was 1.22%. As to `O=C(c1ccc2c(c1)OCO2)N(c1ccc(F)cc1)C1C=CS(=O)(=O)C1` (stereo unspecified), the inhibition is -0.44%. On to `CCOc1cc(/C=C/c2ccc3cccc([N+](=O)[O-])c3n2)ccc1O`, for which the inhibition is 3.61%. The figure for `CCOc1cc(/C=C/c2cc(C(=O)O)c3ccccc3n2)ccc1O` is 31%; for `COc1ccc(/C=N/NC(=O)c2ccc(=O)n(C)c2)cc1OC` it is 3.81%; for `CCC(=NC)C1=C(O)CC(c2ccccc2)CC1=O` (stereo unspecified) it is 3.84%. To `CCC(=Nc1ccccc1OC)C1=C(O)CC(c2ccccc2)CC1=O` (stereo unspecified) belongs 2.58%; to `O=C1c2cccnc2C(=O)N1Cc1ccc(S(=O)(=O)NCc2ccco2)cc1`, 14.4%.

Turning to `N#C/C(=C\c1ccc(Br)s1)C(=O)N1CCN(c2ccccc2)CC1`, the inhibition is 7.79%.
